# Measured values taken from ChEMBL document CHEMBL3988442, “University of Dundee, Small-Polar-MMV Screening Library” (2021).
# Screen size: about 66,000 compounds; about 960 (1.5%) showed an effect of 50% or more. The sample as a whole holds a higher share of strong results than the screen did.
# Test system: Trypanosoma brucei
# Experiment: Trypanosoma brucei 72 hour study
# Format: functional, organism-based
# Set-up: scale not given: in the data most compounds retested in dose-response had high values
compound,measurement,setting,value
CNc1ncccc1C(=O)N1CCc2c(nc(N)[nH]c2=O)C1,Percent Effect,"30 µM, 30.03 µM",-10.23%
O=C(O)C(F)(F)F.O=C(O)C(F)(F)F.c1cncc(CN2CCc3c(nnn3CC3CC3)C2COCC2CC2)c1 (centres undefined),Percent Effect,"30 µM, 30.03 µM",26.56%
CC(=O)N1CCC2(C=C(C(=O)NC3CC3)c3ccccc32)CC1,Percent Effect,"30.3 µM, […]",3.653%
O=C(C1=CC2(CCNCC2)c2ccccc21)N1CCCC1,Percent Effect,"30 µM, 30.03 µM",-13.07%
O=C(Nc1ccccc1)C1=CC2(CCNCC2)c2ccccc21,Percent Effect,"30.3 µM, […]",93.57%
CC(=O)N1CCCC(c2ccc(Cc3ccccc3)cn2)C1 (centres undefined),Percent Effect,"30.3 µM, […]",98.95%
CC(=O)N1CCCC(c2ccc(Br)cn2)C1 (centres undefined),Percent Effect,"30.3 µM, […]",11.45%
CC(=O)N1CCCC(c2ccccn2)C1 (centres undefined),Percent Effect,"30.3 µM, […]",-37.51%
CS(=O)(=O)Cc1nc(CN2CCOc3ccccc3C2)cs1,Percent Effect,"30.3 µM, […]",7.732%
CC1(C)CN(Cc2csc(CS(C)(=O)=O)n2)Cc2ccccc21,Percent Effect,"30.3 µM, […]",100.6%
CS(=O)(=O)Cc1nc(CN2CCc3ccccc3CC2)cs1,Percent Effect,"30.3 µM, […]",3.123%
CCc1noc(CN(C)CC(c2cccs2)N2CCOCC2)n1 (centres undefined),Percent Effect,"30.3 µM, […]",-14.32%
O=C1CC[C@]2(CC[C@@H](NC(=O)NCc3ccccc3)CC2)N1,Percent Effect,"30.3 µM, […]",-21.31%
CCc1cccc(N2CCC(NC(=O)C3CCOCC3)CC2)c1,Percent Effect,10 µM,-25.13%
same,Percent Effect,"30.3 µM, […]",-1.63%
CC(C)C[C@@H]1N[C@H](C(=O)NC2CCOCC2)Cc2c[nH]c3cccc1c23,Percent Effect,"30.3 µM, […]",74.51%
CC(C)C[C@@H]1N[C@H](C(=O)NCC2CC2)Cc2c[nH]c3cccc1c23,Percent Effect,"30.3 µM, […]",62.49%
CC(C)C[C@@H]1N[C@H](C(=O)NC(C)C)Cc2c[nH]c3cccc1c23,Percent Effect,"30.3 µM, […]",19.91%
COC(=O)[C@@H]1Cc2c[nH]c3cccc(c23)[C@H](CC(C)C)N1,Percent Effect,"30.3 µM, […]",0.4079%
O=C(NC1CCOCC1)C1CC(=O)N(Cc2ccccn2)C1 (centres undefined),Percent Effect,"30 µM, 30.03 µM",11.72%
Cc1cnn(C2CCCN(C(=O)Cc3ccc(C#N)cc3)C2)c1 (centres undefined),Percent Effect,10 µM,-12.45%
same,Percent Effect,"30.3 µM, […]",-6.124%
CC(C)=CCN1C(=O)[C@H]2CC[C@@H]1CN(c1ncccc1F)C2,Percent Effect,"30 µM, 30.03 µM",-6.371%
Cc1cc(=O)n(CCNS(=O)(=O)c2cccc(C(F)(F)F)c2)cn1,Percent Effect,"30 µM, 30.03 µM",-14.9%
CN(C)CC(=O)N1CCC2(CCc3cc(-c4cccnc4)ccc32)CC1.O=C(O)C(F)(F)F.O=C(O)C(F)(F)F,Percent Effect,"30.3 µM, […]",1.858%
O=C(O)C(F)(F)F.O=C(O)C(F)(F)F.c1cncc(-c2ccc3c(c2)CCC32CCN(Cc3nccs3)CC2)c1,Percent Effect,"30.3 µM, […]",13.64%
O=C(O)C(F)(F)F.O=C(O)C(F)(F)F.c1cncc(-c2ccc3c(c2)CCC32CCN(Cc3ccco3)CC2)c1,Percent Effect,"30.3 µM, […]",53.48%
CNC(=O)CN1CC[C@H]2CN(C(=O)c3cccc(C)c3)C[C@H]2C1.O=C(O)C(F)(F)F,Percent Effect,"30.3 µM, […]",-49.02%
CC[C@H](C)[C@H](N)C(=O)Nc1nc(-c2cnc(N(C)CCO)nc2)cs1,Percent Effect,"30.3 µM, […]",-2.058%
CC[C@@H](C)[C@@H](N)C(=O)Nc1cccc(-c2cnc(N(C)CCO)nc2)c1,Percent Effect,"30.3 µM, […]",-10.78%
CC[C@H](C)[C@H](N)C(=O)Nc1nc(-c2cnc(N(C)C)nc2)cs1,Percent Effect,"30.3 µM, […]",53.79%
CC[C@H](C)[C@H](N)C(=O)Nc1nc(-c2cnc(N3CCOCC3)nc2)cs1,Percent Effect,"30.3 µM, […]",13.61%
CC[C@@H](C)[C@@H](N)C(=O)Nc1cccc(-c2cnc(N)nc2)c1,Percent Effect,"30.3 µM, […]",-21.58%
CC[C@@H](C)[C@@H](N)C(=O)Nc1cccc(-c2cnc(N(C)C)nc2)c1,Percent Effect,"30.3 µM, […]",97.6%
COc1ccc(N(c2ccccc2)c2ccc(C(=O)O)s2)cc1,Percent Effect,"30.3 µM, […]",-3.945%
O=C(O)CC(O)(CC(=O)O)C(=O)O.OCCN(Cc1ccncc1)CC1(c2ccc(Cl)cc2)CC1,Percent Effect,"30.3 µM, […]",-34.12%
Cn1cnc2c1C(COCC1CCOCC1)CN(C1CCOCC1)C2.O=C(O)C(F)(F)F.O=C(O)C(F)(F)F (centres undefined),Percent Effect,"30 µM, 30.03 µM",15.95%
Cl.c1cnc2c(c1)cc([C@H]1CCCO1)n2CCN1CCCC1,Percent Effect,"30.3 µM, […]",24.71%
Cn1cccc1C(=O)N1CCC2(CCCN2Cc2ccccc2)CC1.O=C(O)C(F)(F)F,Percent Effect,"30 µM, 30.03 µM",11.3%
CCn1nc(C)c2nnn(CC(=O)Nc3ccccc3)c(=O)c21,Percent Effect,"30.3 µM, […]",-5.47%
Cc1nn(C)c2c(=O)n(CC(=O)Nc3cc(Cl)cc(Cl)c3)nnc12,Percent Effect,"30 µM, 30.03 µM",63.83%
CCn1nc(C)c2nnn(CC(=O)Nc3cccc(Cl)c3)c(=O)c21,Percent Effect,"30 µM, 30.03 µM",35.21%
CCn1nc(C)cc1C(=O)N1C[C@@H]2C[C@@H](C)O[C@@H]2C1.O=C(O)C(F)(F)F,Percent Effect,"30.3 µM, […]",3.708%
COCC1CN(C(=O)c2ccoc2)Cc2cnn(CC3CCOCC3)c21.O=C(O)C(F)(F)F (centres undefined),Percent Effect,"30.3 µM, […]",-46.76%
NC1C=C(C(F)(F)F)NC=C1c1ccccc1 (centres undefined),Percent Effect,"30.3 µM, […]",8.109%
CC(C)CC(=O)N1C[C@@H]2CCN(c3cnccn3)C[C@@H]2C1.O=C(O)C(F)(F)F,Percent Effect,"30.3 µM, […]",-10.22%
CC(C)(C)OC(=O)NCCNC(=O)c1ccc2cc[nH]c2c1,Percent Effect,"30 µM, 30.03 µM",3.798%
CC(C)(C)S(=O)(=O)CCNC(=O)c1ccc2ccccc2c1,Percent Effect,"30 µM, 30.03 µM",-8.633%
CC(C)(C)S(=O)(=O)CCNC(=O)c1ccc2cc[nH]c2c1,Percent Effect,"30 µM, 30.03 µM",101.8%
